Here are results for 62 compounds from PubChem BioAssay AID488969 (Vanderbilt High Throughput Screening Facility, 2010).

Over roughly 110,000 compounds, “z-score” has its median near -0.1; the highest 2% begin near 2. The sample holds the highest values, similar compounds and a random draw of the others, so the mix is not that of the screen. Activity calls are given as the source filed them.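 Rule for the calls: active = z-score in the third read window above 3 or below -3; inactive = the rest.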

Chain of Metabotropic glutamate receptor 8 (Rattus norvegicus) (P70579 whole entry, looked up): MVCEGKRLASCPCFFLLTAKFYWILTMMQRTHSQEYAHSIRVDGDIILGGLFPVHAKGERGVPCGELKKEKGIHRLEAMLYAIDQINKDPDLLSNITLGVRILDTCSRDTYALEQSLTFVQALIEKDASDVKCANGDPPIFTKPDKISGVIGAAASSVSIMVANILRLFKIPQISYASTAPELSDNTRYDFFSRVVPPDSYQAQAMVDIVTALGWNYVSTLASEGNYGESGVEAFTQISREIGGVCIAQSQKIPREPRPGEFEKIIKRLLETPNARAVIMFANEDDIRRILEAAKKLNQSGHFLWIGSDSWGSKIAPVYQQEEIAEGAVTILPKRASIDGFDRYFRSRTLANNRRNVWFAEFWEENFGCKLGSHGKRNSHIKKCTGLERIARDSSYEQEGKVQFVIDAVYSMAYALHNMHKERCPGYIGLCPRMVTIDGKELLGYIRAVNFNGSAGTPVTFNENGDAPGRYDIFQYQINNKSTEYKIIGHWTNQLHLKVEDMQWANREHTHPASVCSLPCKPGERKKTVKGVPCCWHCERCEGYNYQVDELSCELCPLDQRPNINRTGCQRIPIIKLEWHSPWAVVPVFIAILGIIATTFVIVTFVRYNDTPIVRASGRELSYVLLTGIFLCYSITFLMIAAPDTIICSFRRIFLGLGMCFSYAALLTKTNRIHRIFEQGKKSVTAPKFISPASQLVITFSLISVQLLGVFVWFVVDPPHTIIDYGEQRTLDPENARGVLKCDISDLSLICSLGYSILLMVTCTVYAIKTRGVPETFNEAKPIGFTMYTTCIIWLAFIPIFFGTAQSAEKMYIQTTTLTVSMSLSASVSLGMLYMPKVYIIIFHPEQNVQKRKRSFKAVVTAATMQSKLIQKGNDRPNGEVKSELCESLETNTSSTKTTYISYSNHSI

This assay has as its target Metabotropic glutamate receptor 8 (Rattus norvegicus) (UniProt P70579). Briefly: rat mGluR8 modulators via GIRK flux, primary screen, cell-based, thallium flux, HTS (AID 488969). Conditions: HEK293 rat mGluR8, GIRK (G protein-gated inwardly rectifying potassium channel) thallium flux, FluoZin2; at 10 µM; stronger effect = higher value; submaximal glutamate (EC20) added with thallium.
The compound `O=C(CCN1C(=O)COc2ccccc21)N1CCN(c2ccccn2)CC1` came in with a z-score of 0.258.

In turn, `Cc1ccc(N=Nc2c(O)n(CN3CCOCC3)c3ccccc23)cc1` gave a z-score of -0.152.

On to `CCOc1ccccc1N1CCN(C(=S)Nc2ccc(S(N)(=O)=O)cc2)CC1`, for which the z-score is -0.356.

`Cc1noc(C)c1C(c1ccccc1)S(=O)(=O)c1ccccc1` (configuration not stated): the z-score was 0.53.

As to `CC1SC(c2ccc(Cl)cc2Cl)NC1=O` (configuration not stated), the z-score was -0.0303.

In turn, `O=C(CCCn1c(=S)[nH]c2cc3c(cc2c1=O)OCO3)N1CCN(c2ccc(F)cc2)CC1` displayed a z-score of -0.237.

In turn, `O=C1OCCC1Sc1nnc(-c2ccc(Cl)cc2)n1Cc1ccccc1` (configuration not stated) had a z-score of -0.478.

`Cc1nc2sccn2c(=O)c1Cl` registered a z-score of 0.324.

Turning to `CC(=O)Nc1ccc(S(=O)(=O)NNC(=O)c2cc3c4ccccc4n(C)c3s2)cc1`, the z-score was -0.78.

As to `Cc1cccc(C)c1NC(=S)NC(=O)c1ccccc1F`, the z-score is 7.93 (active).

`COc1ccc(C)cc1NS(=O)(=O)c1ccc(Br)s1` yielded a z-score of 0.369.

In turn, `CN1CCN(CCC(=O)Nc2ccc3c(c2)OCO3)CC1` displayed a z-score of 0.213.

As to `Cc1ccc2c(Cl)cc(Cl)c(OCC(=O)NCc3ccco3)c2n1`, the z-score is 3.48 (active).

`Cc1cccc2sc(NC(=O)C3CCCO3)nc12` (configuration not stated) came in with a z-score of -0.212.

`c1ccc(CNn2c(N3CCOCC3)nc3ccccc32)cc1` yielded a z-score of 0.241.

`O=C1Nc2ccccc2C12OCCCO2`: the z-score is 0.489.

Regarding `O=C(O)C1[C@H]2C(=O)N(C3CCCC3)C[C@]23C=C[C@H]1O3` (some centres not stated), the z-score was 0.231.

`CC12CCC(C(=O)Nc3ccc(SC(F)F)cc3)(CC1=O)C2(C)C` (configuration not stated): the z-score was 0.519.

`CC(C)C(=O)Nc1ccc(C(=O)N2CCCCCC2)cc1` displayed a z-score of 2.15.

For `O=C(Cc1ccccc1)Nc1c(C(=O)N2CCCCCC2)cnn1-c1ccccc1`, the z-score is -0.477.

The compound `O=C(Cc1c(F)cccc1Cl)NCC1CCCO1` (configuration not stated) registered a z-score of 0.148.

`CC(C)C(=O)Nc1nnc(CCc2nnc(NC(=O)C(C)C)s2)s1` registered a z-score of 0.549.

Regarding `CCOC(=O)N1CCN(c2cc3[nH]c(=S)[nH]c3cc2F)CC1`, the z-score is -0.482.

Consider `CCOC(=O)CN(C(=O)CSc1nnc(CNc2ccc(F)cc2)n1CC)c1ccc(F)cc1`, for which the z-score is -0.599.

`C=CCc1ccccc1OCC(O)CN1CCN(c2ccccc2F)CC1` (configuration not stated) showed a z-score of 0.0351.

The compound `S=c1[nH]nc(-c2ccccc2)n1/N=C/C=C/c1ccco1` came in with a z-score of 0.28.

With `CCOC(=O)/C(C#N)=C/C1=C(N2CCCC2)CC(C)(C)OC1`, the z-score was 2.75.

Regarding `O=C(COc1ccccc1Cl)Nc1nc(-c2cccs2)cs1`, the z-score amounted to 0.4.

Turning to `CCC(=O)NC(=S)Nc1ccc(NC(=O)COc2ccc(Cl)cc2Cl)cc1`, the z-score was -0.124.

With `CC1CCC(NC(=O)Cn2cc3c(n2)CCCC3)CC1` (configuration not stated), the z-score was found to be 2.79.

Take `C/C(=N\NC(=O)c1ccccc1)c1ccc(-n2ccnc2)cc1`: the z-score worked out at 2.25.

Compound `Cc1c(NC(=O)C(=O)/C=C(\O)c2ccc(Br)cc2)c(=O)n(-c2ccccc2)n1C` yielded a z-score of -0.237.

Compound `COc1ccc(Cn2c(-c3ccco3)nc3oc4ccccc4c(=O)c3c2=O)cc1` displayed a z-score of 0.403.

The compound `COc1ccc(OCC(=O)N/N=C/c2ccsc2)cc1` showed a z-score of 0.604.

Consider `COc1ccc(C/C(C)=N/NC(=S)Nc2ccc(C)c(C)c2)cc1`, for which the z-score was 1.65.

On to `CCOc1ccccc1NC(=O)c1ccc(F)c(S(=O)(=O)N2CCC3(CC2)OCCO3)c1`, for which the z-score worked out at 2.77.

For `C=CCNC(=O)CC(=O)N/N=C/c1ccc(F)cc1`, the z-score was -0.18.

In the case of `CC(Sc1nc(-c2ccccc2)cc(C(F)(F)F)n1)C(=O)N1CCOCC1` (configuration not stated), the z-score is -0.153.

For the compound `CCCCn1c(=O)c(C(=O)c2ccccc2)nc2ccccc21`, the z-score was -0.617.

Take `Cc1nnc(SCC(=O)N2CCCc3ccccc32)[nH]c1=O`: the z-score is -0.411.

`CCc1ccc(C2NC(C(=O)O)CS2)cc1` (configuration not stated) yielded a z-score of -0.258.

Compound `CC(=O)c1c(C)[nH]c(C(=O)OCC(=O)Nc2cccc(S(=O)(=O)N3CCCC3)c2)c1C` had a z-score of 0.16.

With `Cc1ccc(NC(=S)N2CCN(Cc3ccc4c(c3)OCO4)CC2)c(C)c1`, the z-score came to -0.407.

In the case of `O=C(COc1ccccc1Cl)NC(=S)N1CCc2ccccc21`, the z-score is 12.1 (active).

Consider `COc1ccc(CNc2nc(-c3cccnc3)nn2C(=O)c2ccco2)cc1`, for which the z-score was 9.48 (active).

Take `Cc1cc(N2C(=O)C3C4c5ccccc5C(c5ccccc54)C3C2=O)no1` (configuration not stated): the z-score is -0.47.

Consider `Cn1nnnc1SCC(=O)Nc1nc(-c2ccccc2)c(-c2ccccc2)o1`, for which the z-score was -0.0372.

`Cc1ccc(S(=O)(=O)Nc2nc3ccccc3s2)cc1` had a z-score of -0.644.

`O=C(NNc1c2ccccc2nc2ccccc12)c1cccc(O)c1` gave a z-score of -0.199.

In the case of `O=C(c1ccccc1Cl)N1CCc2ccccc2C1`, the z-score worked out at -1.42.

For the compound `CCn1c(SCc2ccc(C#N)cc2)nnc1-c1cccc(Cl)c1`, the z-score is -0.177.

For `CC(=C1C(=O)c2ccccc2C1=O)N1CCN(C/C=C/c2ccccc2)CC1`, the z-score worked out at 2.04.

Turning to `O=C(NC(=S)Nc1ccccn1)c1ccco1`, the z-score is 1.2.

Compound `C/C(CC1CC2=C(CC1(C)C)C(C)(C)CCC2)=N\NC(N)=S` (configuration not stated) showed a z-score of 0.599.

On to `Cc1cccc(CSc2ncnc3c2cnn3Cc2ccccc2)c1`, for which the z-score is -0.46.

In turn, `COc1cccc2sc(Nc3nc4ccc(NC(C)=O)cc4s3)nc12` returned a z-score of -0.147.

On to `Clc1ccc(Cc2ccc(SCc3ccccc3)nn2)c(Cl)c1`, for which the z-score is 3.48 (active).

Consider `O=C(CCCc1nc(-c2ccccc2)no1)N1CCOCC1`, for which the z-score is 0.382.

Take `Cc1nc2ccccc2c(=O)n1/N=C/c1ccncc1`: the z-score is -0.171.

On to `O=C(COc1ccccc1)NC1=NCCS1`, for which the z-score is -0.0489.

Turning to `Cc1cccc(NC(=O)CN2C(=O)N/C(=C/c3ccc(C)o3)C2=O)c1`, the z-score stood at 0.0879.

As for `CN(C)C(=O)C(=O)c1c(-c2ccccc2)cc2ccccn12`, the z-score stood at -0.294.
